Tat export inh: E. coli Tat export inhibitors, primary screen, MC4100, TorA-mCherry reporter, fluorescence, single point. inhibition, % at 10 µM. 340,000 tested, 0.036% active;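 active = mean replicate inhibition at least 50% and at least half of replicates individually reaching 50%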;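 note: exported cargo escapes ClpAP degradation while cytoplasmic cargo is degraded and loses fluorescence; 0% = median of neutral control wells and 100% = median of NaSCN control wells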
E coli growth-1: E. coli growth inhibition, primary screen, OD600; 330,000 tested, 0.21% active; Escherichia coli growth, 23 h; hits give low values; OD600 absorbance (test concentration not listed); AID 1053175, 2014;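 active = OD600 absorbance below the run mean of sample wells minus 3.6 SD, in any replicate, cut at about 0.56 in these data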
AddAB inh: growth inhibition of E. coli expressing H. pylori AddAB, primary screen, AddAB inhibitor project, absorbance; AID 435030, 2010; inhibition, % at 11.9 µM; 330,000 tested, 0.29% active; in the data active = inhibition above about 12%;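 note: 0% = vehicle wells of infected cells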
E coli growth-2: E. coli V3065 growth inhibition, primary screen, counter-screen for AddAB inhibitor project, absorbance, OD600; 18 h; inhibition, % at 11.9 µM; 330,000 tested, 0.27% active; AID 449728, 2010;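 active = inhibition above the campaign's mean inhibition across all tested compounds plus 3 SD, cut at about 9.9% in these data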;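 note: uninfected addAB+ strain grown without phage in ampicillin broth; 0% = DMSO wells and 100% = ciprofloxacin 0.95 µg/ml wells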
p-CIP stab down: p/CIP-EGFP fusion destabilizers, primary screen, fluorescence, F442A cells; 16 h; AID 1984, 2009; Q05BA5; 290,000 tested, 0.01% active; decrease of EGFP signal, % at 10 µM;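 active = EGFP signal decrease of at least 30% at 10 µM or well 3 SD below plate mean, unless failing retest; inactive = the rest, including hits failing retest or dose response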
phage Ecoli inh: growth loss of phage-infected E. coli, primary screen, RecBCD inhibitor project, absorbance, with phage, HTS | inhibition, % at 11.9 µM | 360,000 tested, 0.26% active | AID 651602, 2012; in the data active = inhibition above about 11%
AddAB confirm: growth loss of phage-infected E. coli expressing H. pylori AddAB, confirmation, AddAB inhibitor project, absorbance, E. coli V3065, T4 phage, triplicate. shares compounds with AddAB inh. OD; T4 phage with gene 2 nonsense mutations. inhibition, % at 11.9 µM. 880 tested, 64% active. AID 488942, 2010;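 active = mean inhibition above a set limit taken from the earlier primary screen, cut at about 13% in these data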;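 note: higher means less bacterial growth since AddAB block lets phage replicate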
RecBCD counter: growth loss of RecBCD+ E. coli with mutant T4 phage, counter-screen for AddAB inhibitor project, absorbance, V66 E. coli; shares compounds with AddAB inh; inhibition, % at 11.9 µM; 880 tested, 73% active; OD growth;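 active = mean inhibition above the mean of solvent-only control wells plus 3 SD, cut at about 4% in these data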;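 note: optical density read after an 18 h incubation at 37 °C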
bact viab count: bacterial viability inhibition counter-screen, confirmation, counter-screen for AddAB inhibitor project, absorbance. shares compounds with AddAB inh. absorbance (AddAB counterscreen). inhibition, % at 11.9 µM. 880 tested, 35% active; in the data active = inhibition above about 25%
RecBCD conf: growth loss of phage-infected RecBCD+ E. coli, confirmation, RecBCD inhibitor project, absorbance, E. coli V66, T4 gene 2 phage. inhibition, % at 11.9 µM. shares compounds with phage Ecoli inh. 890 tested, 45% active. E. coli V66 + T4 2- phage, growth OD;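 active = mean inhibition over triplicates exceeding the hit threshold derived in the original primary screen, cut at about 11% in these data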
Ecoli viability: E. coli viability inhibition, counter-screen for RecBCD inhibitor project, absorbance, high throughput; shares compounds with phage Ecoli inh; inhibition, % at 11.9 µM; absorbance (OD) growth; 890 tested, 29% active; in the data active = inhibition above about 20%;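 note: E. coli strain V66 grown with compound alone and no phage infection; 0% = bacteria with DMSO vehicle only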
AddAB counter: growth loss of phage-infected AddAB-carrying E. coli, confirmation, counter-screen for RecBCD inhibitor project, absorbance, E. coli V3065, T4 phage; shares compounds with phage Ecoli inh; inhibition, % at 11.9 µM; E. coli expressing H. pylori AddAB + T4 phage, OD growth; gene 2 mutant T4, recBCD-deleted host; 890 tested, 45% active; AID 651984, 2013;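 active = mean inhibition above the solvent-only control wells' mean plus 3 SD, cut at about 22% in these data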;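 note: higher means less bacterial growth from phage killing when AddAB is blocked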
An asterisk follows results filed as active; nt = not tested or not shown. Hits are enriched below; roughly 0.51% of the tested compounds scored in any of these assays.

SMILES	Tat export inh	E coli growth-1	AddAB inh	E coli growth-2	p-CIP stab down	phage Ecoli inh	AddAB confirm	RecBCD counter	bact viab count	RecBCD conf	Ecoli viability	AddAB counter
CC(C)c1cccc(-c2ccc3c(c2)S(=O)(=O)c2cccc(C(=O)NCc4ccco4)c2C3=O)c1	15.8	0.714	4.9	2.0	nt	2.2	nt	nt	nt	nt	nt	nt
CC1CN(N=Cc2ccc([N+](=O)[O-])o2)C(=N)O1 (stereo unspecified)	11.6	0.065*	nt	nt	nt	45.8*	nt	nt	nt	85.1*	101.7*	102.9*
CCC(=O)NC(c1cccs1)c1ccc2cccnc2c1O (stereo unspecified)	-0.5	0.636	21.2*	19.9*	-3.7	18.5*	10.3	16.9*	5.7	7.2	11.7	19.2
CCCNC(=O)c1ccc2c(=O)c(O)c(-c3ccc(C)cc3)[nH]c2c1	-12.1	nt	22.6*	24.9*	-21.9	21.1*	19.6*	16.5*	16.4	7.8	10.7	23.5*
CC1CCCCN1Cc1nc2c(c(=O)n(C)c(=O)n2C)n1Cc1c(F)cccc1Cl (stereo unspecified)	-0.2	0.725	34.7*	25.0*	-0.7	nt	-4.6	-1.4	-3.3	nt	nt	nt
O=C(O)CC(Cc1ccc(Cl)cc1)C(=O)Nc1ccc([N+](=O)[O-])cc1 (stereo unspecified)	4.8	0.692	2.0	0.0	5.9	4.5	nt	nt	nt	nt	nt	nt
COC(=O)C1N2C(=O)C(NC(=O)COc3ccccc3)C2SC1(C)C (stereo unspecified)	nt	0.65	nt	nt	nt	nt	nt	nt	nt	nt	nt	nt
CCCCC(=O)NC(c1ccccc1OC)c1ccc2cccnc2c1O (stereo unspecified)	23.4	0.62	32.2*	33.0*	-0.3	34.0*	30.3*	27.8*	26.7*	20.9*	24.6*	31.7*
[O-][n+]1c2ccccc2[n+]([O-])c2cc(O)ccc21	9.3	0.398*	31.5*	40.1*	-1.5	11.3*	68.7*	9.8*	50.7*	11.1*	11.2	55.0*
CCn1cc(C(=O)O)c(=O)c2cc(F)c(N3CCNCC3)nc21	62.4*	0.0595*	nt	nt	nt	102.5*	nt	nt	nt	102.3*	102.9*	102.1*
COc1ccccc1C(C)=NOc1cc(N)cc([N+](=O)[O-])c1	nt	0.71	nt	nt	nt	nt	nt	nt	nt	nt	nt	nt
CN(C(=O)c1ccc(Oc2ccc([N+](=O)[O-])cc2)cc1)C1CCCCC1	11.1	0.64	2.3	-1.4	-11.2	4.8	nt	nt	nt	nt	nt	nt
NC(=O)c1ccc(NC(=O)CS(=O)(=O)c2cn(CC(=O)N3CCCC3)c3ccccc23)cc1	-0.7	0.734	1.6	-0.6	-7.2	0.6	nt	nt	nt	nt	nt	nt
COc1cc(CCCN2C(=O)C(=O)NC[C@@H]2CC2CCCCC2)cc(OC)c1OC	1.3	nt	-2.1	0.1	nt	2.5	nt	nt	nt	nt	nt	nt
CCn1cc(C(=O)O)c(=O)c2cc(F)c(N3CCN(C(=S)NC(=O)c4c(OC)cccc4OC)CC3)cc21	25.9	0.0695*	98.9*	98.4*	-1.6	99.0*	98.8*	98.9*	99.1*	101.7*	102.5*	102.8*
CC(C)Cc1nnc(NC(=O)CCC(=O)N2CCN(S(=O)(=O)c3ccccc3)CC2)s1	-0.1	0.656	3.0	0.9	-1.9	0.1	nt	nt	nt	nt	nt	nt
CO[C@@]1(NC(=O)CSCC#N)C(=O)N2C(C(=O)O)=C(CSc3nnnn3C)CSC21 (stereo partly specified)	nt	0.605	nt	nt	nt	nt	nt	nt	nt	nt	nt	nt
Cc1ccc(C(=O)N2CCCC(CCC(=O)NCc3ccccc3F)C2)cn1 (stereo unspecified)	0.1	0.716	-1.6	-2.0	-9.8	2.0	nt	nt	nt	nt	nt	nt
NC1CCN(c2c(F)cc3c(=O)c(C(=O)O)cn(C4CC4)c3c2Cl)C1 (stereo unspecified)	148.8*	0.066*	97.5*	98.4*	-3.4	99.3*	101.6*	100.3*	101.6*	100.8*	101.0*	98.8*
COc1cccc(C(=O)Nc2nnc(-c3ccc(Cl)cc3)o2)c1	-4.3	0.591	4.2	-4.1	-4.0	-4.7	nt	nt	nt	nt	nt	nt
Cc1ccc(-c2[nH]c3cc(C(=O)NCCCn4ccnc4)ccc3c(=O)c2O)cc1	-3.1	0.679	11.2	7.7	-4.6	11.3*	nt	nt	nt	3.4	5.4	6.8
CC1CCc2cc(F)cc3c(=O)c(C(=O)O)cn1c23 (stereo unspecified)	56.2*	0.062*	100.0*	100.2*	2.9	99.5*	99.5*	31.0*	99.7*	101.7*	102.9*	102.0*
CCCC(=O)NC(c1ccc(Cl)cc1)c1ccc2cccnc2c1O (stereo unspecified)	-9.5	nt	18.7*	28.0*	-3.9	18.4*	24.4*	22.9*	23.6	15.5*	19.5	26.6*
CC1OC2CC(=O)OC2C2=C1C(=O)c1c(O)cccc1C2=O (stereo unspecified)	nt	nt	nt	nt	nt	14.1*	nt	nt	nt	8.0	2.7	19.6
CC(C)OC(=O)c1ccc(NC(=O)CSc2nc3ncccc3[nH]2)cc1	-30.2	0.59	11.3	6.5	-16.7	11.0*	nt	nt	nt	4.7	7.2	3.8
CCCC(=O)NC(c1ccco1)c1cc(Cl)c2cccnc2c1O (stereo unspecified)	-1.6	0.734	16.1*	14.2*	-3.9	21.2*	21.8*	20.9*	16.5	10.9*	15.5	23.6*

Source: PubChem BioAssay
